Data as given in PubChem BioAssay (NCI).
This is part of a sample that, as a whole, favours compounds with a hit. Of some 83,000 tested, about 20% had one in any assay.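 Activity criterion: percent growth below 10, measured after cells in 96-well plates were exposed to a single compound concentration for 48 hours.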 Calls of active or inactive are those of the source.

How the values were obtained:
Experiment in all cases: NCI-60 one-dose screen, 48 h (100 = growth as untreated, 0 = no growth, -100 = all killed)
Details in all cases: 10 µM
[1] = tested on: SR leukemia
[2] = tested on: RPMI-8226 leukemia
[3] = tested on: OVCAR-8 ovarian
[4] = tested on: OVCAR-5 ovarian
[5] = tested on: OVCAR-4 ovarian
[6] = tested on: SK-OV-3 ovarian
[7] = tested on: IGROV1 ovarian
[8] = tested on: HS 578T breast
[9] = tested on: NCI/ADR-RES ovarian
[10] = tested on: T-47D breast
[11] = tested on: MDA-MB-435 melanoma
[12] = tested on: SW-620 colon
[13] = tested on: MCF7 breast
[14] = tested on: HCT-116 colon
[15] = tested on: HCC-2998 colon
[16] = tested on: KM12 colon
[17] = tested on: BT-549 breast
[18] = tested on: OVCAR-3 ovarian

Measured: growth

CCN(CC)CCOC(=O)c1ccc(N=Nc2ccc(O)c(OC)c2)cc1
inactive: [1] 84.8% | [2] 99.7% | [3] 95.1% | [4] 95.4% | [5] 111% | [6] 105% | [7] 104% | [8] 98.7% | [9] 101% | [10] 86.6% | [11] 103% | [12] 103% | [13] 95.6% | [14] 93.9% | [15] 103% | [16] 103%

O=C(C=P(c1ccccc1)(c1ccccc1)c1ccccc1)c1ccc(Br)cc1
inactive: [1] 56.6% | [2] 47.4% | [3] 89.1% | [4] 104% | [5] 95.5% | [6] 108% | [7] 91.4% | [8] 107% | [10] 87.9% | [17] 107% | [11] 106% | [12] 80.7% | [13] 92.4% | [14] 67.8% | [16] 83.4%

COC(=O)CCCCCCCCC(C)c1ccc(C(C)=O)cc1 (configuration not stated)
inactive: [1] 94.2% | [2] 121% | [3] 104% | [5] 120% | [6] 102% | [7] 110% | [18] 108% | [8] 93.9% | [9] 103% | [10] 94.4% | [17] 130% | [11] 97.1% | [12] 103% | [13] 118% | [14] 110% | [15] 99.6% | [16] 103%

CCCCCCN=C(N)CCCCCCCCCCC(N)=NCCCCCC
inactive: [1] 61.7% | [2] 28.8% | [3] 21.8% | [4] 49.1% | [5] 27.6% | [6] 31.3% | [18] 20% | [8] 26.6% | [10] 12.2% | [17] 39.4% | [11] 38.9% | [12] 22.4% | [13] 14.9% | [14] 16.5% | [15] 35.7% | [16] 34.8%

O=C1CC(c2cccc(-c3cccnc3)c2)=Nc2ccc(Br)cc2N1
inactive: [1] 51.1% | [2] 40.7% | [3] 17.2% | [4] 91.5% | [6] 46.5% | [18] 45% | [8] 27.9% | [9] 19% | [11] 43.5% | [12] 81.8% | [13] 23.6% | [14] 23% | [15] 74.8% | [16] 49.4%
active: [5] -4.81% | [10] -11.6% | [17] -3.46%

COc1ccc(C2C=C(c3ccc(OC)c(OC)c3)N=C3SC=CN32)c(Br)c1 (configuration not stated)
inactive: [3] 66.2% | [5] 62.5% | [6] 101% | [7] 69.8% | [18] 56.9% | [8] 90.4% | [9] 78.2% | [10] 54.7% | [17] 62.5% | [12] 13.4% | [13] 12.7% | [15] 95% | [16] 31.5%
active: [1] -14.8% | [2] -12.4% | [11] 5.29% | [14] -78.2%

CC(C)CCN(CCCNc1c2c(nc3cc(Cl)ccc13)CCCC2)CCC(C)C
inactive: [2] 39.5% | [3] 79.4% | [5] 50.8% | [6] 93.2% | [7] 50.2% | [18] 81.6% | [8] 76.1% | [9] 74.3% | [10] 61.7% | [17] 87% | [11] 86.2% | [12] 55.1% | [13] 40% | [14] 31.8% | [15] 90.1% | [16] 73.1%
active: [1] 7.94%

Cc1nnc2c3nnc(-c4ccc(Cl)cc4)n3c3ccccc3n12
inactive: [1] 77% | [2] 95% | [3] 98.1% | [5] 115% | [6] 92.5% | [7] 91.8% | [18] 104% | [8] 97.9% | [9] 107% | [10] 105% | [17] 91.5% | [11] 94.9% | [12] 106% | [13] 101% | [14] 101% | [15] 102% | [16] 103%

CCOc1ccc(-n2cc(-c3ccc(N(C)C)cc3)[n+]3c2CCCCC3)cc1
inactive: [1] 27.3% | [3] 12.2% | [4] 40% | [18] 21.8% | [8] 28.5% | [9] 92.8% | [11] 15.1% | [12] 19.1% | [15] 21.3% | [16] 14.3%
active: [2] 6.41% | [5] 9.15% | [6] -5.85% | [10] 0.571% | [17] -1.7% | [13] 5.05% | [14] 0.582%

CCOC(=O)CNC(=O)Nc1ccc(Oc2ccc(NC(=O)NCC(=O)OCC)cc2)cc1
inactive: [1] 94.2% | [2] 99.9% | [3] 98.4% | [5] 106% | [6] 104% | [7] 102% | [18] 107% | [8] 101% | [9] 101% | [10] 106% | [17] 111% | [11] 95.4% | [12] 98% | [13] 76.4% | [14] 98.1% | [15] 93.3% | [16] 105%

COc1ccc(-c2nnc(SCC(=O)c3ccccc3)o2)cc1
inactive: [1] 100% | [2] 89% | [3] 109% | [4] 100% | [5] 108% | [6] 102% | [18] 105% | [8] 103% | [9] 91.9% | [10] 86.3% | [17] 74.9% | [11] 101% | [12] 102% | [13] 104% | [14] 78.9% | [15] 86.1% | [16] 98.3%

CCOC(=O)c1c(C)n(-c2ccc(Cl)cc2)c2ccc(OC(=O)/C=C/c3ccccc3)cc12
active: [11] 9.43%
inactive: [1] 26.7% | [2] 67.6% | [3] 88.8% | [5] 81.6% | [6] 93.9% | [7] 88.3% | [18] 77.7% | [8] 82.6% | [9] 61.7% | [10] 82.7% | [17] 82.2% | [12] 67% | [13] 59.6% | [14] 90.6% | [15] 102%

Nc1ccn([C@@H]2O[C@H](COP(=O)(O)O[C@@H]3C[C@H](n4cc(F)c(=O)[nH]c4=O)O[C@@H]3COP(=O)(O)O[C@@H]3C[C@H](n4cc(F)c(=O)[nH]c4=O)O[C@@H]3COP(=O)(O)O[C@@H]3C[C@H](n4cc(F)c(=O)[nH]c4=O)O[C@@H]3COP(=O)(O)O[C@@H]3C[C@H](n4cc(F)c(=O)[nH]c4=O)O[C@@H]3COP(=O)(O)O[C@@H]3C[C@H](n4cc(F)c(=O)[nH]c4=O)O[C@@H]3COP(=O)(O)O[C@@H]3C[C@H](n4cc(F)c(=O)[nH]c4=O)O[C@@H]3COP(=O)(O)O[C@@H]3C[C@H](n4cc(F)c(=O)[nH]c4=O)O[C@@H]3COP(=O)(O)O[C@@H]3C[C@H](n4cc(F)c(=O)[nH]c4=O)O[C@@H]3COP(=O)(O)O[C@@H]3C[C@H](n4cc(F)c(=O)[nH]c4=O)O[C@@H]3COP(=O)(O)O[C@@H]3C[C@H](n4cc(F)c(=O)[nH]c4=O)O[C@@H]3COP(=O)(O)OCCOCCOCCOCCOCCOCCO)[C@H](O)C2O)c(=O)n1 (some centres not stated)
inactive: [1] 44.3% | [2] 50.1% | [3] 40.7% | [4] 89.9% | [5] 84% | [6] 32% | [18] 64.5% | [8] 111% | [10] 80.5% | [17] 48.7% | [11] 61.4% | [12] 58.2% | [13] 19.4% | [14] 20.4% | [15] 50.4% | [16] 47%

CN(C)Cc1cccs1
inactive: [1] 114% | [2] 102% | [3] 97% | [4] 98.5% | [5] 109% | [6] 87.8% | [18] 101% | [8] 102% | [9] 101% | [10] 83.9% | [17] 96.6% | [11] 118% | [12] 108% | [13] 103% | [14] 89% | [15] 96.6% | [16] 101%

CCc1c(C(=O)NCc2c(O)ccc3cccc(O)c23)[nH]c(C)c1C(C)=O
active: [10] 9.15%
inactive: [1] 30.5% | [2] 15.3% | [3] 38.4% | [4] 90.4% | [5] 27.6% | [6] 62.2% | [18] 12.6% | [8] 35% | [9] 29.2% | [17] 34.5% | [11] 35.1% | [12] 68.7% | [13] 11.6% | [14] 42.3% | [15] 47.9% | [16] 31.2%

O=C(NCCc1nccs1)c1cnc2c(S)cccc2c1
active: [18] 5.69% | [9] 5.32% | [12] 4.05% | [13] -3.22% | [14] 2.16%
inactive: [1] 14.6% | [2] 26.2% | [3] 29.3% | [4] 75.2% | [5] 27.1% | [6] 20.1% | [8] 21.5% | [10] 10.8% | [17] 48.1% | [11] 26.4% | [15] 35.5% | [16] 19.6%

O=C(/C=C/c1nnc2n(Cc3ccccc3)c(=O)c3c4c(sc3n12)CCCC4)c1ccccc1
active: [1] -5.47% | [2] 1.69% | [10] -39.2% | [12] 9.38%
inactive: [3] 19.3% | [4] 115% | [5] 112% | [6] 108% | [18] 68.4% | [8] 110% | [9] 85.8% | [17] 82.4% | [11] 93.2% | [13] 64.3% | [14] 44.1% | [15] 87.8% | [16] 55.2%

COc1c(C)c(C)c(OC)c2c1[nH]c(=O)c1c3cccnc3cn21
inactive: [1] 94.8% | [2] 108% | [3] 111% | [4] 122% | [6] 103% | [18] 104% | [8] 99.5% | [10] 94.9% | [17] 124% | [11] 110% | [12] 99.3% | [13] 88.5% | [14] 104% | [16] 106%
